ST2 IL33 inh – IL1RL1 inhibition | Q01638 | AlphaLISA ST2-Fc/biotin-IL-33 interaction, 1 h | inhibition, % for hits at 17 µM | actives 2.3% (n = 78,000) | AID 1259354; in the data active = inhibition above about 30%
Numbers without * were called inactive; i = inactive; ! = not active in a repeat. This is one part of a sample in which hits are shown more often than they occur.

SMILES | ST2 IL33 inh
O=C(CSc1nc2ccccc2s1)Nc1nc2ccc([N+](=O)[O-])cc2s1 | i
CCOc1ccc(NC(=O)CC2CCCCC2)cc1 | i
COc1ccccc1NC(=O)C(C(C)C)N1C(=O)c2ccccc2C1=O (stereo not given) | i
CC(=O)Nc1cc(C(=O)NC2CC2)ccc1S(=O)(=O)c1ccc(C)cc1 | i
O=C(Nc1ccc(F)cc1F)c1cccc(Br)c1 | i
O=C1c2ccc(Br)cc2C(=O)N1CO | i
CCNC(=O)N1CC[C@H](c2nc3ccc(OC)cc3[nH]2)C1 | i
O=C(NCCCc1ccccc1)c1ccc(Nc2cc(-c3ccccc3)ncn2)cc1 | i
CC(C)c1ccc(C(=O)N2CCN(c3ccc(Cl)cc3)CC2)cc1 | i
CC1CCN(C(=O)c2ccc3nccnc3c2)CC1 | i
Cc1ccc(NCC2OCc3ccccc3CO2)cc1 | 97%*
COc1ccc(C(=O)Nc2ccc3nn(-c4ccc(F)cc4)nc3c2)cc1OC | i
O=C1c2ccccc2C(=O)C1C1=Nc2ccccc2NC(c2ccccc2)C1 (stereo not given) | 31%*!
O=[N+]([O-])c1ccc(N2CCN(c3ccccc3)CC2)c(S(=O)(=O)N2CCCCC2)c1 | 50%*
O=C(NCCN1CCOCC1)c1ccc2c(Cl)c3c(nc2c1)CCCC3 | i
CC(C)(C)C1CCC2(CC1)SCC(=O)N2c1ccc(Cl)cc1 (stereo not given) | 36%*
O=C(c1ccc2c(c1)N(Cc1ccccc1)C(=O)CS2)N1CCCC1 | i
Cc1ccc(-c2nnc3s/c(=C\c4ccc([N+](=O)[O-])cc4)c(=O)n23)cc1 | i
CCSC1=N/C(=C\c2ccc(C)s2)C(=O)S1 | 57%*
CC[C@H]1CN(C(=O)c2ccc(C)cc2C)CC[C@@]1(C)O | 31%*
Cc1cccc(NC(c2cccc(Cl)c2)c2ccc3cccnc3c2O)n1 (stereo not given) | 34%*
CCn1c(CC2CCNCC2)nn(Cc2coc(C)n2)c1=O | i
COc1ccc(C(=O)c2oc3ccccc3c2NC(=O)c2ccco2)cc1 | 31%*
COc1ccccc1OCC(=O)NCC1CCCN(Cc2ccc(SC)cc2)C1 (stereo not given) | i
CN(Cc1ccc(Sc2nncn2C)o1)C1CCCN(Cc2ccccc2F)C1 (stereo not given) | i
SMILES | ST2 IL33 inh
COc1ccccc1N1CCN(Cc2sccc2C)CC1 | i
COc1ccccc1NC(=O)c1ccccc1F | i
COc1ccc(-c2nn(-c3ccccc3C)cc2CNCCN2CCOC2=O)cc1F | i
COc1ccccc1/C=C/C1=NC(=C\c2ccc(SC)cc2)/C(=O)O1 | i
Cc1nnc(SCC(=O)Nc2nnc(C(F)(F)F)s2)s1 | i
CC[C@H]1CN(C(=O)c2cccnc2N2CCOCC2)CC[C@@]1(C)O | i
CCc1nc2oc(C(=O)c3ccc(Cl)cc3)c(N)c2c2c1COC(C)(C)C2 | i
O=C(Nc1ccccc1)C(=O)NC1CCCCCC1 | i
Cc1nc(N2CCOCC2)c2c(C)c(C(=O)N3CC(C)CC(C)C3)sc2n1 (stereo not given) | i
COc1ccccc1/C=C1/C(=O)N(c2ccccc2)N=C1C | i
C[C@H]1[C@@H]2[C@H]3OC(=O)[C@@H](C)[C@@H]3CC[C@@]2(C)CC[C@@H]1NC(=O)C1CC1 | i
CC(=O)c1cccc(NC(=O)CN(c2cccc([N+](=O)[O-])c2)S(C)(=O)=O)c1 | i
COc1ccc(Nc2cc(C)nc(Nc3ccc(NC(=O)c4ccc(OC)cc4)cc3)n2)cc1 | 32%*
Cc1ccccc1C(=O)Nc1cccc([N+](=O)[O-])c1 | i
O=C(NCCCc1nnc2ccccn12)c1ccccc1N1CCCC1 | i
Cn1cnc2cc(NCc3ccc(Br)cc3)ccc21 | i
CN(C)N1C(=O)CC(Nc2ccccc2)C1=O (stereo not given) | i
C1COC(CN2CCN(C3CCC4(CCNCC4)CC3)CC2)C1 (stereo not given) | i
CC(C)Oc1cccc(F)c1-c1cc(C(N)=O)ccn1 | i
O=c1oc(-c2ccc(Oc3ccccc3)cc2)nc2ccccc12 | i
CC(C)C(C(=O)Nc1ccccc1Br)N1C(=O)c2ccccc2C1=O (stereo not given) | i
COc1ccc(CNC(=O)C[C@@H]2O[C@H](CNS(C)(=O)=O)[C@@H](O)[C@H]2O)cc1 | i
CCc1ccccc1N1CSC2=C(C#N)C(c3ccccc3OC)CC(=O)N2C1 (stereo not given) | i
CN(C(=O)c1cn(-c2ccc(F)cc2F)c(=O)c2ccccc12)c1ccc(Cl)cc1 | i
O=C(Nc1ccc(Cl)cc1)Nc1ccc(Cl)cc1Cl | i
Cc1cc(C)nc(NC(=O)NS(=O)(=O)c2ccccc2Cl)n1 | i

Bioassay records from PubChem BioAssay.
